Data taken from PubChem BioAssay AID1159580 (chemical genetic matrix, 2015).
Among all 5,500 compounds or so, about 2,000 (36%) were called active. Another 18% or so got no clear call; they are omitted. The list shows a part of the results. Values without a mark were called inactive. Cut-off read from the data, not from the text of the source: active = normalized growth mostly below about 0.91 (no sharp cut-off); inconclusive = no clear call, values can overlap the other calls; inactive = mostly above about 0.92.

Experiment: chemical genetic growth profiling, strain panel (AID 1159580);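 note: tested at 20 µM; growth read once vehicle control cultures reached saturation at 30 °C; 1 = growth at the plate median or of vehicle wells; lower values mean less growth of the strain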
Conditions: growth OD
[1] = S. cerevisiae deletion strains, locus YAL013W, strain DEP1, active compounds read low
[2] = S. cerevisiae deletion strains, locus YHR030C, strain SLT2, active compounds read low
[3] = S. cerevisiae deletion strains, locus YMR307W, strain GAS1, active compounds read low

## NCCc1c[nH]c2ccc(O)cc12
[1]
  normalized growth: 1.02
S. cerevisiae deletion strains, locus YAL040C, strain CLN3, active compounds read low
  normalized growth: 0.969
S. cerevisiae deletion strains, locus YCL061C, strain MRC1 (second series), active compounds read low
  normalized growth: 1.01
S. cerevisiae deletion strains, locus YDR363W, strain ESC2, active compounds read low
  normalized growth: 1.01
S. cerevisiae deletion strains, locus YER002W, strain NOP16, active compounds read low
  normalized growth: 1.01
[2]
  normalized growth: 1.02
S. cerevisiae deletion strains, locus YHR079C, strain IRE1, active compounds read low
  normalized growth: 1.02
S. cerevisiae deletion strains, locus YJL095W, strain BCK1, active compounds read low
  normalized growth: 1.01
S. cerevisiae deletion strains, locus YJR066W, strain TOR1, active compounds read low
  normalized growth: 0.942
S. cerevisiae deletion strains, locus YLR113W, strain HOG1, active compounds read low
  normalized growth: 0.991
[3]
  normalized growth: 1.03
S. cerevisiae deletion strains, locus YNL175C, strain NOP13, active compounds read low
  normalized growth: 1.01
S. cerevisiae deletion strains, locus YNL183C, strain NPR1, active compounds read low
  normalized growth: 0.949
S. cerevisiae deletion strains, locus YNL197C, strain WHI3, active compounds read low
  normalized growth: 1
S. cerevisiae deletion strains, locus YNL224C, strain SQS1, active compounds read low
  normalized growth: 1.01
S. cerevisiae deletion strains, locus YOR083W, strain WHI5 (second series), active compounds read low
  normalized growth: 1.04
S. cerevisiae deletion strains, locus YOR231W, strain MKK1, active compounds read low
  normalized growth: 1.02
S. cerevisiae deletion strains, locus YPL256C, strain CLN2, active compounds read low
  normalized growth: 1.01

## CCCCCCCCCCc1ccc(-c2ccccc2)cc1
[1]
  normalized growth: 0.982
S. cerevisiae deletion strains, locus YBR229C, strain ROT2, active compounds read low
  normalized growth: 1.01
S. cerevisiae deletion strains, locus YDL101C, strain DUN1, active compounds read low
  normalized growth: 0.99
S. cerevisiae deletion strains, locus YDR150W, strain NUM1, active compounds read low
  normalized growth: 0.976
S. cerevisiae deletion strains, locus YEL061C, strain CIN8, active compounds read low
  normalized growth: 0.988
S. cerevisiae deletion strains, locus YGR078C, strain PAC10, active compounds read low
  normalized growth: 0.988
[2]
  normalized growth: 0.769
S. cerevisiae deletion strains, locus YHR087W, strain rtc3, active compounds read low
  normalized growth: 1.09
S. cerevisiae deletion strains, locus YJL187C, strain SWE1, active compounds read low
  normalized growth: 1.01
S. cerevisiae deletion strains, locus YJR043C, strain POL32, active compounds read low
  normalized growth: 0.992
S. cerevisiae deletion strains, locus YJR075W, strain HOC1, active compounds read low
  normalized growth: 0.989
S. cerevisiae deletion strains, locus YLR039C, strain RIC1, active compounds read low
  normalized growth: 0.992
S. cerevisiae deletion strains, locus YLR058C, strain SHM2 (second series), active compounds read low
  normalized growth: 1.01
S. cerevisiae deletion strains, locus YLR085C, strain ARP6, active compounds read low
  normalized growth: 0.845
S. cerevisiae deletion strains, locus YLR262C, strain YPT6, active compounds read low
  normalized growth: 0.941
S. cerevisiae deletion strains, locus YML094W, strain GIM5, active compounds read low
  normalized growth: 0.97
S. cerevisiae deletion strains, locus YMR219W, strain ESC1, active compounds read low
  normalized growth: 0.998
S. cerevisiae deletion strains, locus YMR263W, strain SAP30, active compounds read low
  normalized growth: 0.999
[3]
  normalized growth: 0.669
S. cerevisiae deletion strains, locus YNL153C, strain GIM3, active compounds read low
  normalized growth: 1
S. cerevisiae deletion strains, locus YNL298W, strain CLA4 (second series), active compounds read low
  normalized growth: 0.926
S. cerevisiae deletion strains, locus YNL322C, strain KRE1, active compounds read low
  normalized growth: 0.974
S. cerevisiae deletion strains, locus YNR030W, strain Alg12, active compounds read low
  normalized growth: 0.958
S. cerevisiae deletion strains, locus YPL055C, strain LGE1, active compounds read low
  normalized growth: 1.06
S. cerevisiae deletion strains, locus YPL241C, strain CIN2, active compounds read low
  normalized growth: 0.982
S. cerevisiae deletion strains, locus YPR135W, strain CTF4, active compounds read low
  normalized growth: 0.897
S. cerevisiae strains, strain wild type, active compounds read low
  normalized growth: 0.902 (active)
